The full data set covers some 7,900 targets. This sample favours those with a hit. About 0.6% of all pairs of compound and target were hits. A number with no mark means an inactive call.
Assays:
Test in all cases: log2 fold change, soluble protein after heating vs DMSO (PISA); higher = thermal stabilisation; K562 cells, 10 uM, 30 min; active = over 0.2 and 3.5 SD of the protein, either way, in both replicates (recomputed)
erlotinib = compound: C#Cc1cccc(Nc2ncnc3cc(OCCOC)c(OCCOC)cc23)c1 [erlotinib]
How it was run: (§1)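 K562 cells at 2×10^6 cells/mL were given 10 μM compound for 30 min. Aliquots then went through 3 min of heating across 48°C-58°C, were pooled, and were extracted in PBS with 0.5% NP-40 at 4°C, and the supernatant after 21,000xg for 90 min was quantified by TMTpro 16plex LC-MS/MS with channel sums equalised. Thermal stability relative to control samples, from duplicates, is given as log2 fold change.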

[1] = compound: C/C(=N\NC(=O)C1=CC(=CC=C1)S(=O)(=O)N2CCOCC2)/C3=C(C=CC(=C3)Cl)O
How it was run: as §1

[2] = compound: C1=CC(=C(C=C1Cl)C2=NC3=NC=CN=C3C(=N2)NC4=CC=NC=C4)F
How it was run: as §1

[3] = compound: C1=CC(=CC=C1C2=NC3=C(N2)C=C(C=C3)C(=O)N)OC4=CC=C(C=C4)Cl
How it was run: as §1

[4] = compound: C1=CC2=C(C=CC(=C2)/C=C\3/C(=O)NC(=NCC4=CC=CS4)S3)N=C1
How it was run: as §1

[5] = compound: C1=CC2=NC=CN=C2C=C1/C=C/3\C(=O)NC(=O)S3
How it was run: as §1

[6] = compound: C1=CC=C(C=C1)C2=NC(=C(N2)C3=CC=NC=C3)C4=CC(=C(C=C4)Cl)O
How it was run: as §1

[7] = compound: C1=CC=C2C(=C1)C3=NNC4=CC=CC(=C43)C2=O
How it was run: as §1

[8] = compound: C1CCN(C1)C(=O)NC2=CC=CC(=C2)NC3=NC=C(C(=N3)NCCC4=CN=CN4)Br
How it was run: as §1

[9] = compound: C1CN(CCC1(CC2=CC=C(C=C2)Cl)N)C3=NC=NC4=C3C=CN4
How it was run: as §1

UniProt O95747, sequence (O95747 whole entry, looked up): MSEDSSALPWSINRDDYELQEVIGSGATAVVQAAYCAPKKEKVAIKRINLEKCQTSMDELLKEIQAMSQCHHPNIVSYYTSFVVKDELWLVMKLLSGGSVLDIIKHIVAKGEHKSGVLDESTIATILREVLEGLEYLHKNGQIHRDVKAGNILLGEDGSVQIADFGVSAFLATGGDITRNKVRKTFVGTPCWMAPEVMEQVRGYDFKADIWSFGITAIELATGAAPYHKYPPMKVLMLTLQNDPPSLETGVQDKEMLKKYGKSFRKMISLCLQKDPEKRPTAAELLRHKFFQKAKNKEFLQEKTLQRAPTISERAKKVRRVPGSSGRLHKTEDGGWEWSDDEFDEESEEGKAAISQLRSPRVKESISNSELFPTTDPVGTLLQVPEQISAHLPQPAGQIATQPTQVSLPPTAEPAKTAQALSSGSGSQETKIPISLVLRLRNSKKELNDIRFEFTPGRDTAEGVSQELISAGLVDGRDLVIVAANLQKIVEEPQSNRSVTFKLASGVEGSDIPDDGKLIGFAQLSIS
UniProt Q8NCE2, sequence (Q8NCE2 whole entry, looked up): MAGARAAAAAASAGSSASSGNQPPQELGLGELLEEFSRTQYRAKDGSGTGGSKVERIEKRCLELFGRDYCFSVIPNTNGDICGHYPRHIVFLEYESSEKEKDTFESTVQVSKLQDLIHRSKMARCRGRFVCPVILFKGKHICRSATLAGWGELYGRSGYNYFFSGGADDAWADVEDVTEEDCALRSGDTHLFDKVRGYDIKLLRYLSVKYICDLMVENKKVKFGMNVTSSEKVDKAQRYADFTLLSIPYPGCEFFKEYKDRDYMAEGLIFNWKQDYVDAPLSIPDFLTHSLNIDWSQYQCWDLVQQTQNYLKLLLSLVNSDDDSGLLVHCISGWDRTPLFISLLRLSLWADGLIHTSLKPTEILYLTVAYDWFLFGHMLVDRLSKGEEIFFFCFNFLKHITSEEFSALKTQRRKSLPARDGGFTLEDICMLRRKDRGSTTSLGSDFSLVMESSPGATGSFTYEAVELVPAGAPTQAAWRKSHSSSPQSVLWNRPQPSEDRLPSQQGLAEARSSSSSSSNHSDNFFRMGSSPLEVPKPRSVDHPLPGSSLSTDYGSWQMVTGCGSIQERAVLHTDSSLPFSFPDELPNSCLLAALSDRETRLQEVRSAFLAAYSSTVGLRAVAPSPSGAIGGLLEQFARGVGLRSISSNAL
UniProt Q15102, sequence (Q15102 whole entry, looked up): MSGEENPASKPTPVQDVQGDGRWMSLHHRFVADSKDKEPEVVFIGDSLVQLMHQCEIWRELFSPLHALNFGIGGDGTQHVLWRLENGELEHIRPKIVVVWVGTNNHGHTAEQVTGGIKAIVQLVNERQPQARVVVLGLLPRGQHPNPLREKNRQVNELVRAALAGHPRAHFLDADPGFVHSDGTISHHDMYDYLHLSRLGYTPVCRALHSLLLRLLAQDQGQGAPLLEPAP
UniProt P68402, sequence (P68402 whole entry, looked up): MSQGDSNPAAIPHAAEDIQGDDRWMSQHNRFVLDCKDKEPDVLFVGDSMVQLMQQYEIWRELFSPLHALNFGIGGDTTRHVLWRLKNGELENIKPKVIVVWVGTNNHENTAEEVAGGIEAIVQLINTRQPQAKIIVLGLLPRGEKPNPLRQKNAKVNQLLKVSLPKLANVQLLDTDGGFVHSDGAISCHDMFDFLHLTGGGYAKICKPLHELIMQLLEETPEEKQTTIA
UniProt Q5TFE4, sequence (Q5TFE4 whole entry, looked up): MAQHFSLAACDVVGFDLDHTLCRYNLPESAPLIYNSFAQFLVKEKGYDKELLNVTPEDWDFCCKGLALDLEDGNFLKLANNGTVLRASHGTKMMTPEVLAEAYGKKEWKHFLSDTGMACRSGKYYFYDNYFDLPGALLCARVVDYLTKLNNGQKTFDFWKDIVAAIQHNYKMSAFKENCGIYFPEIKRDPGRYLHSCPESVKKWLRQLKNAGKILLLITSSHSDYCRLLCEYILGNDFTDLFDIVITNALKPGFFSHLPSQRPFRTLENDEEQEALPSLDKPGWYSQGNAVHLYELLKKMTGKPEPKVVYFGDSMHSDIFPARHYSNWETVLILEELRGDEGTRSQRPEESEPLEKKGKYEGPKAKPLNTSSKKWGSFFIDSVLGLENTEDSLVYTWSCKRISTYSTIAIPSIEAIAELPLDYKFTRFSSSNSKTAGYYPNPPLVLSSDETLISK
UniProt Q9BW27, sequence (Q9BW27 whole entry, looked up): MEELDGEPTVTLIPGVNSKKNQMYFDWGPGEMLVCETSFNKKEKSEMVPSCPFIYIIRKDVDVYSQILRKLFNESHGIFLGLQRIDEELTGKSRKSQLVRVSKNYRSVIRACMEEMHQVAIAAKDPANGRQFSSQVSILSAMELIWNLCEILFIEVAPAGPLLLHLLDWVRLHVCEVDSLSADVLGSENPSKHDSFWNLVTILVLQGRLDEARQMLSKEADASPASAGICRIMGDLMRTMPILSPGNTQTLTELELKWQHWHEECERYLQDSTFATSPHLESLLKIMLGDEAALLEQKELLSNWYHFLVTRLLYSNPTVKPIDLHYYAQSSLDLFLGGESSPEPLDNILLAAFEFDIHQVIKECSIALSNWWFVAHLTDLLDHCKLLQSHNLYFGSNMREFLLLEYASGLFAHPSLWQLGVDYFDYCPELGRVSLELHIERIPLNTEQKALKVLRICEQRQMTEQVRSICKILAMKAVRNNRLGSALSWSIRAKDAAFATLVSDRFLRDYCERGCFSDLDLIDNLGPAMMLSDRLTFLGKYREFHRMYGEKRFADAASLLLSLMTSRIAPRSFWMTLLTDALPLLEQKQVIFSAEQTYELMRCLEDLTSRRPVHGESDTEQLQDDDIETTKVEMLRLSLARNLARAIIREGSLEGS
UniProt Q9H000, sequence (Q9H000 whole entry, looked up): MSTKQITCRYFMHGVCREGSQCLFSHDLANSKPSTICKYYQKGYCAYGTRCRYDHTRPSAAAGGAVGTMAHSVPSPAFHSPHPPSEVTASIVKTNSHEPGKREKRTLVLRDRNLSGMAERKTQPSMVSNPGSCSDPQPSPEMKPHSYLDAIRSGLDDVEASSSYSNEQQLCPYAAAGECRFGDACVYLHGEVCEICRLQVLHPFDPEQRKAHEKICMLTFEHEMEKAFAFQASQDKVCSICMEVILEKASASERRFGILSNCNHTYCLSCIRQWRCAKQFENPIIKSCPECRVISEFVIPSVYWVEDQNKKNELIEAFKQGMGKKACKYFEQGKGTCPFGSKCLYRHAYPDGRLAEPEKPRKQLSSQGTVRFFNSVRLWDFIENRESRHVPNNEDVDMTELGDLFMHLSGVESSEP
UniProt Q13153, sequence (Q13153 whole entry, looked up): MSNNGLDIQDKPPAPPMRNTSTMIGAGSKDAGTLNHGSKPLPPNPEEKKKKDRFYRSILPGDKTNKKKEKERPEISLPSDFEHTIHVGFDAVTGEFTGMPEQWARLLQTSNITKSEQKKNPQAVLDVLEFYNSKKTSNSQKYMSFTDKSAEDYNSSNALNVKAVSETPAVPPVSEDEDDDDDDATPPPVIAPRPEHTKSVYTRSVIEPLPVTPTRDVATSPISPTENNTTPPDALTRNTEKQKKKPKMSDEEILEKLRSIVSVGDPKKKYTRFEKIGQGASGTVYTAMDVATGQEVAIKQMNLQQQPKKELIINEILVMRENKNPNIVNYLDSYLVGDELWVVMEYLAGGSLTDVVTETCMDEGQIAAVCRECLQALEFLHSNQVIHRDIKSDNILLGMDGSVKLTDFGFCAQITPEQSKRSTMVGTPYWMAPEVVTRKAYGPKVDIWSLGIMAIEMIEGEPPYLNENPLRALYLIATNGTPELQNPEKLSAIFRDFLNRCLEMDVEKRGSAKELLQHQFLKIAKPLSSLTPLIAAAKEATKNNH
UniProt Q9BUB5, sequence (Q9BUB5 whole entry, looked up): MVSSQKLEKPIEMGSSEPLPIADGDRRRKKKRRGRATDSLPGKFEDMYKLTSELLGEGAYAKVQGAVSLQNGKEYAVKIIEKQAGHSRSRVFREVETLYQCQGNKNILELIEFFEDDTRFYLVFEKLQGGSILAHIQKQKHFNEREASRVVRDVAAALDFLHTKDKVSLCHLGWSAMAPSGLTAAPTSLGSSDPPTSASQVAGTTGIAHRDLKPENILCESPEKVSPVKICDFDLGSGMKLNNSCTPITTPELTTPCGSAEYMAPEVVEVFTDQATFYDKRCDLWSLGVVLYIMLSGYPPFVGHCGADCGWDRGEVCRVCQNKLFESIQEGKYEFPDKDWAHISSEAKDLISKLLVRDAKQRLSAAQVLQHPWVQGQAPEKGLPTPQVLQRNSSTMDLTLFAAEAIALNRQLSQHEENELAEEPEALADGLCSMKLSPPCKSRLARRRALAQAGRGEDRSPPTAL
UniProt P48645, sequence (P48645 whole entry, looked up): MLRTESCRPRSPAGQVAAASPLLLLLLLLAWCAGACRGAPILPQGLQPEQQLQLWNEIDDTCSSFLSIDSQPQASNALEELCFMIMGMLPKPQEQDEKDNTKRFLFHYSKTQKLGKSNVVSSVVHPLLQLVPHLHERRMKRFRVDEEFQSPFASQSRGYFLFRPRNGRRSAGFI
UniProt Q15738, sequence (Q15738 whole entry, looked up): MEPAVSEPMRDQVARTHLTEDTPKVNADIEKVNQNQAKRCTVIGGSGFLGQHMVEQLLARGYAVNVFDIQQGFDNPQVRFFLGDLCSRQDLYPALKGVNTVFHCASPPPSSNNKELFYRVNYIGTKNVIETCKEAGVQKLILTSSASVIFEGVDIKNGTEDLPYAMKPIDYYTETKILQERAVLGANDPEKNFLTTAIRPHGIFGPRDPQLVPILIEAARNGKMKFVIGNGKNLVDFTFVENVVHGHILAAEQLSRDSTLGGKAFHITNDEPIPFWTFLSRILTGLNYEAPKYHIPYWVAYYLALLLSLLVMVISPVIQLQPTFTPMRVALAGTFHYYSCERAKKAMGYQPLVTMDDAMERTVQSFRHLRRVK

Target	log2 fold change (erlotinib)	log2 fold change [1]	log2 fold change [2]	log2 fold change [3]	log2 fold change [4]	log2 fold change [5]	log2 fold change [6]	log2 fold change [7]	log2 fold change [8]	log2 fold change [9]
OXSR1 (UniProt O95747)	0.042	0.091	-0.024	-0.056	0.106	0.004	0.039	0.054	-0.008	0.007
MTMR14 (UniProt Q8NCE2)	-0.019	0.009	0.047	0.037	0.002	0.009	-0.038	-0.05	-0.05	0.028
NMU (UniProt P48645)	-0.003	0.072	-0.02	0.063	-0.123	0.094	-0.129	-0.018	0.025	0.133
PAFAH1B3 (UniProt Q15102)	0.028	0.091	0.029	0.017	0.148	-0.038	0.085	0.061	-0.058	0.032
NT5DC1 (UniProt Q5TFE4)	0.071	0.001	0.087	-0.019	0.087	-0.008	0.02	0.02	0.008	0.028
PAK1 isoform 2 (UniProt Q13153)	0.063	0.105	0.067	-0.013	0.009	0.086	0.027	-0.008	0.014	0.083
PAFAH1B2 (UniProt P68402)	0.195	-0.088	0.134	-0.016	-0.036	-0.034	0.068	0.027	0.128	0.047
MKNK1 (UniProt Q9BUB5)	0.305 (active)	0.09	-0.05	0	0.011	0.081	-0.028	0.001	-0.051	-0.066
NSDHL (UniProt Q15738)	-0.007	0.107	0.047	0.021	0	-0.149	0.065	0.059	-0.039	-0.005
NCOR1 (UniProt O75376)	-0.057	0.021	-0.034	0.041	0.08	0.026	0.044	-0.21	-0.055	-0.051
MRPS17 (UniProt Q9Y2R5)	-0.034	-0.019	-0.125	0.142	-0.062	0	0.042	0.088	-0.014	-0.126
NFATC3 (UniProt Q12968)	0.121	0.197	0.024	0	0.039	-0.013	-0.019	-0.101	-0.01	-0.027
MRPS27 isoform 2 (UniProt Q92552)	-0.044	-0.058	0.018	0.061	0.056	0.024	0.074	0.086	-0.048	-0.106
MKRN2 (UniProt Q9H000)	-0.038	0.057	-0.16	0.013	-0.058	0.002	-0.011	-0.052	-0.085	0.061
NUP85 (UniProt Q9BW27)	0.046	0.08	0.037	0.036	0	0.028	-0.012	-0.066	-0.051	0.008

From the supplement of paper PMC10849652
